Laboratory results: PubChem BioAssay (NCI)
Compounds without any hit were thinned out: in the full panel of roughly 83,000, 20% have a hit.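 Activity criterion: percent growth below 10, measured after cells in 96-well plates were exposed to a single compound concentration for 48 hours.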 A number with no mark means an inactive call. The source made the active and inactive calls.

Legend:
Experiment in all cases: NCI-60 one-dose screen, 48 h (100 = growth as untreated, 0 = no growth, -100 = all killed)
Conditions in all cases: 10 µM unless noted
SK-MEL-2 melanoma = system: SK-MEL-2 melanoma
SN12C renal = system: SN12C renal
UO-31 renal = system: UO-31 renal
TK-10 renal = system: TK-10 renal
ACHN renal = system: ACHN renal
CCRF-CEM leukemia = system: CCRF-CEM leukemia
MOLT-4 leukemia = system: MOLT-4 leukemia
SR leukemia = system: SR leukemia
RPMI-8226 leukemia = system: RPMI-8226 leukemia
OVCAR-8 ovarian = system: OVCAR-8 ovarian
OVCAR-5 ovarian = system: OVCAR-5 ovarian
OVCAR-4 ovarian = system: OVCAR-4 ovarian
SK-OV-3 ovarian = system: SK-OV-3 ovarian
IGROV1 ovarian = system: IGROV1 ovarian
OVCAR-3 ovarian = system: OVCAR-3 ovarian
HS 578T breast = system: HS 578T breast
NCI/ADR-RES ovarian = system: NCI/ADR-RES ovarian
T-47D breast = system: T-47D breast
A498 renal = system: A498 renal

SMILES | growth (SK-MEL-2 melanoma) [%] | growth (SN12C renal) | growth (UO-31 renal) | growth (TK-10 renal) [%] | growth (ACHN renal) | growth (CCRF-CEM leukemia) [%] | growth (MOLT-4 leukemia) [%] | growth (SR leukemia) | growth (RPMI-8226 leukemia) | growth (OVCAR-8 ovarian) | growth (OVCAR-5 ovarian) [%] | growth (OVCAR-4 ovarian) | growth (SK-OV-3 ovarian) [%] | growth (IGROV1 ovarian) [%] | growth (OVCAR-3 ovarian) | growth (HS 578T breast) [%] | growth (NCI/ADR-RES ovarian) | growth (T-47D breast) [%] | growth (A498 renal) [%]
COc1ccc(-c2nc(C#N)c(NCC(c3ccc(Cl)cc3)N3CCCCC3)o2)cc1 (centres undefined) | 109 | 103% | 72% | 112 | 91.7% | 86.9 | 75.9 | 74.5% | 85.6% | 101% | 96 | 87.5% | 109 | 85.8 | 95.1% | 97.3 | 87.1% | 94.8 | –
C=CCn1c(CN2CCN(c3cc4c(cc3F)c(=O)c(C(=O)O)cn4C3CC3)CC2)n[nH]c1=S | 104 | 104% | 83.7% | 88.9 | 102% | 90.1 | 94.2 | 99.1% | 109% | 100% | 94 | 105% | 108 | 96.2 | 102% | 95 | 99.2% | 103 | 98.2
Cc1cccc(C)c1Nc1nnc(-c2ccc(F)cc2)o1 | 105 | – | – | 105 | 100% | 100 | – | 119% | 109% | 109% | 93.9 | 103% | 102 | 97.9 | 93.6% | 108 | 97.8% | 110 | –
COc1ccc2nc(-c3ccc(Cl)cc3)cc(-c3nnc(SCC(=O)Nc4ccc(/C(C)=N\O)cc4)o3)c2c1 | 63.8 | -7.09% (active) | 77.8% | 79.4 | 65.6% | 31.1 | 12.4 | 6.61% (active) | 18.4% | 0.357% (active) | 81.1 | -56.1% (active) | 87.5 | 60.2 | 36.8% | 64.8 | 1.11% (active) | 41.7 | 64
O=C(CN1N=C(c2ccc(F)cc2)CCC1=O)Nc1nc2ccccc2s1 | 92.7 | 40.2% | -84% (active) | 95.3 | -23.6% (active) | – | 33.4 | -52.2% (active) | 26.8% | -43% (active) | 16.9 | 35.4% | 73.5 | – | -40.6% (active) | 67.6 | 6.92% (active) | 83.3 | 97.8
O=C1Nc2ccc(Br)cc2/C1=N\N=C/c1cn(Cc2ccccc2)c2ccccc12 | 91.3 | 84.5% | 75.7% | 82.4 | 98.9% | 81.1 | 67 | 80.1% | 95.9% | 96.1% | 28.3 | 84.3% | 76.2 | 80.7 | 109% | 80.9 | 99.5% | 89.6 | 15.3
COc1ccc(-c2[nH]c3ccc(OC)cc3c2C=C(C#N)C#N)cc1 | 34.3 | 63.1% | 50.1% | 70.4 | 63.9% | 11.1 | 27.3 | -3.05% (active) | -11.5% (active) | 57.3% | 55.8 | 39.5% | 41.7 | 39.1 | -14.1% (active) | 52.4 | 1.87% (active) | 33.8 | 52.6
O=C(O)C(C(=O)O)c1cccc2ccccc12 | 95.2 | 100% | 88.5% | 89.3 | 105% | 92.2 | 94.4 | 90.6% | 109% | 101% | 110 | 100% | 101 | 111 | 112% | 102 | 98.9% | 92.7 | 85.6
C#Cc1cccc(Nc2ncnc3ccc(NC(=O)c4ccccc4)cc23)c1 | 85.3 | 76.6% | 56% | 26.1 | 39.6% | 89.7 | 59.5 | 61.8% | 64.6% | 81.1% | 83.4 | 80.4% | 75.3 | 33.7 | 66.2% | 102 | 69.8% | 61.4 | 65.4
